# Assay outcomes: PubChem, National Center for Advancing Translational Sciences (NCATS)
# Lassa entry inh: blocks Lassa virus binding to or entry into cells; Lassa virus pseudotype entry inhibition, cell reporter; Potency, µM (titrated, usually from 37.9 µM), for the others: at the top dose activity change, negative = inhibition, actives largely listed as inhibitors; 300,000 tested, 1.2% active; AID 540256; calls by dose curve; tested in HEK293 cells; also: potency is read from the fitted curve at half-maximal effect; % is scaled to controls: 0 for no effect and ±100 for the full control effect; nearly all actives have a fitted effect of over 50% in size
# HCV inh: HCV inhibition; Huh7.5.1 HCVcc-Cre infection, luciferase reporter, 44 h; Potency, µM (doses to about 41.8 µM), inactives show at the top dose activity change, negative = inhibition, most hits filed as inhibitors; 340,000 tested, 3.4% active; active = well fitted inhibition curve with a large enough effect; inconclusive = small, poorly fitted or top-dose-only effect, or another doubt; inactive = no such curve, though single readings can be large or run the other way; also: potency is read from the fitted curve at half-maximal effect; % is scaled to controls: 0 for no effect and ±100 for the full control effect
#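 Antiviral activity was scored by luciferase reporter output from cells infected with HCVcc-Cre (~0.5 moi) in presence of compound, 44 h infection period, cells seeded 1,000/well 4 h prior.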
# SARS PLP yeast: SARS-CoV PLP inhibition in yeast; 330,000 tested, 0.19% active; Potency, µM (series often up to 32.9 µM), without a hit: top-dose activity, positive = growth rescue, usual class: activators; S. cerevisiae expressing SARS-CoV PLpro, growth rescue; calls by dose curve; also: potency is read from the fitted curve at half-maximal effect; 0% is about no effect; nearly all actives have a fitted effect of over 55% in size
# HCMV inh: human cytomegalovirus inhibition. HFF cells, HCMV-luciferase reporter, 72 h; hits give low values. activity change, negative = inhibition, % at 57.5 µM. 410,000 tested, 4.5% active; in the data active = activity change below about -60%; inconclusive = no clear call, values can overlap the other calls; inactive = above about -39%; also: % is scaled to controls: 0 for no effect and ±100 for the full control effect
#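 Cell-based, HFFs, 1000 cells/well, 16 h 37C; cpds in DMSO + HCMV-luc, MOI 1 PFU/cell; 72 h 37C; OneGlo luminescence after 5 min RT; norm. to buffer vs Salinomycin 10uM.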
# FMDV inh: antivirals against foot and mouth disease virus | 410,000 tested, 1.2% active | FMDV antiviral cell-based qHTS | Potency, µM (top dose mostly 57.9 µM), inactives show at the top dose activity change, negative = inhibition, usual class: inhibitors | AID 1159524; calls by dose curve; tested in HEK293T cells; also: read-out not given here; potency is read from the fitted curve at half-maximal effect; % is scaled to controls: 0 for no effect and ±100 for the full control effect; nearly all actives have a fitted effect of over 45% in size
# Marburg entry inh: blocks Marburg virus binding to or entry into cells; Marburg virus pseudotyped entry inhibition, cell reporter; Potency, µM (top dose mostly 37.8 µM), without a hit: at the highest dose activity change, negative = inhibition, actives largely listed as inhibitors; 300,000 tested, 1.8% active; AID 540276; calls by dose curve; tested in HEK293 cells; also: potency is read from the fitted curve at half-maximal effect; % is scaled to controls: 0 for no effect and ±100 for the full control effect
# The depositor's hits bear a star; ? = inconclusive; / = no result shown; ! = a repeat was not active; [ ] = dose if it differs, or a comment. Most compounds without a hit are left out; they make up all but 8% or so of the library.
SMILES,Lassa entry inh,HCV inh,SARS PLP yeast,HCMV inh,FMDV inh,Marburg entry inh
Cc1cc(C2=NNC(=NC3CC3)SC2)c(C)n1-c1ccccc1,/,?,-23%,-77*,0.1µM*,/
O/N=C/c1ccc(-c2cc(Cl)ccc2Cl)o1,3%,?,-14%,-62*,0%,-1%
COc1ccccc1CNC(=O)CCC(=O)N1CC2CCCN2c2ccccc21 (stereo not drawn),-11%[46.1 µM],/,/,-22,-20%,/
O=C(CSc1nnc2scc(-c3ccccc3)n12)Nc1nsc(-c2ccccc2)n1,-30%,11µM*!,-1%,?,32µM*,21µM*!
Cc1cc(C)cc(NC(=O)CSc2ccc(-c3ccccn3)nn2)c1,?,13µM*,?,-1,-16%,15%
Cc1ccc(-c2onc(C)c2C)cc1S(=O)(=O)Nc1ccc(Cl)cn1,14%[46.1 µM],/,/,103,61%,/
Cc1ccc2oc(-c3cccc(NC(=O)c4sc5c([N+](=O)[O-])cccc5c4Cl)c3)nc2c1,-9%[46.1 µM],/,/,24,11%,2%[46.1 µM]
Cc1ccc(NC(=O)CCCc2nnc3n(C)c(=O)c4sccc4n23)cc1F,?,/,/,-31,1.3µM*,18%[46.1 µM]
Cc1scc(C(=O)N/N=C/c2ccc([N+](=O)[O-])o2)c1C,/,/,-9%,-100*,/,/
CC[C@]12CCCN3CCc4c(n(c5ccccc45)[C@@](O)(C(=O)OC)C1)[C@@H]32,/,-5%,-3%,-33,-24%,/
O=C(Nc1ccc(N2CCN(C(=O)c3ccco3)CC2)cc1)c1ccc(Br)cc1,/,-3%,11%,-21,-7%,/
CC(=O)Nc1ccc(NC(=O)CCc2c(C)nc3c(c(C)nn3-c3ccc(C)cc3)c2C)cc1,-3%[46.1 µM],/,/,28,-13%,-30%[46.1 µM]
Cc1cc(F)ccc1S(=O)(=O)N1CCCOC1CNC(=O)C(=O)NCCc1c[nH]c2ccccc12 (stereo not drawn),?,11µM*,-2%,-36,32µM*,?
O=c1c2ccccc2sn1-c1ccc(Cl)cc1Cl,/,/,/,-95*,-23%,/
COc1ccc(/C=N/n2c(SC)nnc(C(C)(C)C)c2=O)c(OC)c1,6.3µM*,3%,10%,10,-21%,-6%
O=C(NCCC1=CCCCC1)c1ccc2c(c1)N(Cc1ccccc1)C(=O)c1ccccc1S2(=O)=O,?,/,/,-19,1%,?
Cc1cccc(Nc2nc(N)c([N+](=O)[O-])c(N3CC(C)OC(C)C3)n2)c1 (stereo not drawn),/,10µM*,-1%,10,3.2µM*,/
Cc1nonc1CN(C)C(=O)C1CC12CCN(C(=O)/C=C/c1cccc(Cl)c1)CC2 (stereo not drawn),/,/,/,/,-15%,/
CCCCCNc1nc2c(-c3ccccc3)nnn2c2ccccc12,8%[46.1 µM],/,/,28,-14%,-9%[46.1 µM]
O=C(CCl)Nc1cccc(S(=O)(=O)NC2=NCCC2)c1,/,13µM*,0%,-100*,-25%,/
CC(C)CC(=O)Nc1nnc(SCc2cc(=O)n3ccccc3n2)s1,-4%[46.1 µM],/,/,-24,-28%,/
CC(OC(=O)c1ccco1)C(=O)Nc1nc(-c2ccccc2)cs1 (stereo not drawn),10µM*,?,-13%,57,-10%,11µM*
O=c1[nH]c(Nc2nc3ccccc3o2)nc2c1CCCC2,5.2µM*,-11%,-2%,-99*,/,6.5µM*
COCCCNc1nc2c(-c3cccc(Br)c3)nnn2c2ccccc12,27%[46.1 µM],/,/,39,21%,5%[46.1 µM]
CCOc1ccc(-n2ccnc(SCC(=O)NCc3cccc(OC)c3)c2=O)cc1,12%,?,7%,-34,9%,-52%
CN(C)c1ccc(CNC(=O)CN2C(=O)CCn3nc(-c4cn(C)c5ccccc45)cc32)cc1,13%[46.1 µM],/,/,17,-15%,/
